Source: PubChem BioAssay
An excerpt weighted towards active compounds, which were near 2.2% of everything screened.
GC-A act: GC-A (human) enzyme activation; P16066; AID 1671463; hit rate 0.14% among 370,000; HEK293 GC-A cells, cGMP TR-FRET, EC30 ANP; 0% at EC30 ANP, 100% saturating ANP; activation, % at 10 µM; in the data active = activation above about 40%
GC-B act: GC-B (human) receptor activation; AID 1920062; activation, % at 10 µM; hit rate 0.11% among 370,000; P20594; HEK293-GC-B cells, CNP EC30, cGMP TR-FRET; 0% at EC30 CNP, 100% saturating CNP;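 active = activation at 10 µM reaching about 35% in either raw or pattern-adjusted values, limit read from the data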
ADAM10 inh: ADAM10 inhibition, QFRET primary screen. hit rate 0.62% among 370,000. inhibition, % at 7 µM. AID 720582. recombinant ADAM10, EDANS/DABCYL FRET peptide cleavage, 3 h. O14672;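 active = inhibition above a per-campaign cutoff equal to the mean of compounds falling between control-based bounds plus 3 SD, cut at about 20% in these data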
ADAM17 inh: ADAM17 inhibition, QFRET primary screen; P78536; recombinant ADAM17, EDANS/DABCYL FRET peptide cleavage; inhibition, % at 6.95 µM; hit rate 0.83% among 370,000;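 active = inhibition above the mean of compounds lying between control limits plus 3 SD, set per campaign, cut at about 8.5% in these data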
Target sequence (P78536 215-824 limits assumed): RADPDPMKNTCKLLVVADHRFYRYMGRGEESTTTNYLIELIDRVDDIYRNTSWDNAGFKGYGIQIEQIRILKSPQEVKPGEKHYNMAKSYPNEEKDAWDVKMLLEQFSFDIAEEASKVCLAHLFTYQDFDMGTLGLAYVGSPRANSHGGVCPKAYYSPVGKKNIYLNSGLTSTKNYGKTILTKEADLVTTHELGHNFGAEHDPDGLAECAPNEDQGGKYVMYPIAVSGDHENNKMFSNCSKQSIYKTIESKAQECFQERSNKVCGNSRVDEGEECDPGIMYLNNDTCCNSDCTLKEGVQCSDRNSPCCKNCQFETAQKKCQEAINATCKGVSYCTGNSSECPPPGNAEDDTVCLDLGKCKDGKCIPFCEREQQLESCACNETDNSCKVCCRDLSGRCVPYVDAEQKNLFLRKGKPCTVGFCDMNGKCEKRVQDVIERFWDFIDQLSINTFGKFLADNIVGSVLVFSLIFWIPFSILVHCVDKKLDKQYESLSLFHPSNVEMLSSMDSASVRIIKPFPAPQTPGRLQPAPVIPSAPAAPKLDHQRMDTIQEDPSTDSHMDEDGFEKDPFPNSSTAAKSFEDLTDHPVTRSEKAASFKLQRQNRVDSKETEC
KLK7 zymogen act: proKLK7 (human) activation, primary screen | P49862 | purified proKLK7, EDANS-DABCYL substrate fluorescence; 100% is mature enzyme control, 0% vehicle | activation, % at 7 µM | hit rate 0.9% among 370,000 | AID 652039;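 active = activation above the mean of all tested compounds plus 3 SD, computed per campaign excluding outliers beyond control limits, cut at about 13% in these data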
ADAM10 counter: inhibits human ADAM10 in ADAM17 exosite counter-screen; shares compounds with ADAM17 inh; recombinant ADAM10, EDANS/DABCYL FRET peptide cleavage, 3 h; inhibition, % at 6.95 µM; hit rate 47% among 2,900; AID 743256;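 active = mean inhibition over the triplicate runs exceeds the activity threshold set in the earlier primary screen, cut at about 20% in these data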
ADAM17 confirm: human ADAM17 inhibition, confirmation | shares compounds with ADAM17 inh | recombinant ADAM17, EDANS/DABCYL QFRET peptide cleavage | inhibition, % at 6.95 µM | hit rate 65% among 2,900;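 active = mean inhibition across replicates above the hit cutoff set in the primary screen, cut at about 8.5% in these data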
Of the large screens only hits and unclear results are named; the others gave an inactive call (follow-up assays come after a bar, where shown).

Clc1ccc(-n2c(SCc3cccc4ccccc34)nnc2-c2ccccc2)cc1	none
CN(C(=O)COC(=O)COc1ccc(N(C)S(=O)(=O)c2ccc(Cl)cc2)cc1)c1ccccc1	ADAM17 inh 18 | ADAM10 counter inactive | ADAM17 confirm inactive
O=S(=O)(CC1NCc2cc(F)ccc21)NCc1ccccc1 (stereo not given)	none
COc1ccc(NC(=O)N(CCc2c(C)[nH]c3ccccc23)Cc2cccs2)cc1OC	none
COC(=O)CN1C(=O)C2(C(C#N)=C(N)Oc3c2c(C)nn3-c2ccccc2)c2ccccc21 (stereo not given)	ADAM17 inh 13 | ADAM10 counter inactive | ADAM17 confirm inactive
COc1cc2c(cc1OC)C(c1c(Cl)cccc1Cl)=NCC2	none
CC(=O)OCC(=O)[C@@]12OC3(CCCC3)O[C@@H]1C[C@H]1[C@@H]3CCC4=CC(=O)C=C[C@]4(C)[C@@]3(F)[C@@H](O)C[C@@]12C	ADAM17 inh 8.7 | ADAM10 counter inactive | ADAM17 confirm inactive
COc1cc(/C=C2\SC(=S)N(NC(=O)c3ccccc3OC)C2=O)ccc1O	ADAM17 inh 11 | ADAM10 counter 23 | ADAM17 confirm 11
O=C1N[C@@H](c2ccccc2)COC(=O)[C@@H](Cc2ccc(F)cc2)CC/C=C/C[C@@H]1CC(=O)N(CCO)Cc1ccccc1	ADAM10 inh 27, ADAM17 inh 10 | ADAM10 counter 31 | ADAM17 confirm 15
O=C(NCCN1CCOCC1)c1c(O)nc2ccccn2c1=O	none
COc1ccc(C(=O)COC(=O)C(CCCCN2C(=O)C3C4C=CC(C4)C3C2=O)N2C(=O)C3C4C=CC(C4)C3C2=O)cc1 (stereo not given)	ADAM17 inh 9.3 | ADAM10 counter inactive | ADAM17 confirm inactive
O=C(NC(Cc1c[nH]c2ccccc12)C(=O)OCC(=O)c1cccc2ccccc12)c1cccs1 (stereo not given)	ADAM17 inh 9.5 | ADAM10 counter inactive | ADAM17 confirm 8.9
CCN(CC)C(=O)CC[C@@H]1CC[C@]2(CCCN(C(=O)c3cccnc3)C2)O1	none
CCOC(=O)[C@@]12CCCC3=C1N(CCC3)C(=O)[C@H]2CC(=O)NCc1cccs1	none
CCCC(=O)OC12CCCN(C1)/C(=C/c1ccc(Cl)cc1)C2 (stereo not given)	none
C[C@@]12C(=O)N(c3cccc(Cl)c3)C(=O)N1[C@H](c1ccc(Cl)cc1)[C@@H]1C(=O)N(C3CCCCC3)C(=O)[C@@H]12	ADAM17 inh 10 | ADAM10 counter 38 | ADAM17 confirm 22
COc1cccc(NC(=S)N/N=C2/CCCCc3ccccc32)c1	ADAM17 inh 9.2 | ADAM10 counter inactive | ADAM17 confirm inactive
CC1CC(C)CN(S(=O)(=O)c2ccc(NC(=O)CN3C(=O)NC(C)(c4ccccc4)C3=O)cc2)C1 (stereo not given)	ADAM17 inh 10.0 | ADAM10 counter 21 | ADAM17 confirm 12
CS(=O)(=O)NCc1nnc(SCC(=O)NC2CCCCC2)n1-c1ccc(F)cc1	ADAM17 inh 9.1 | ADAM10 counter inactive | ADAM17 confirm inactive
CCC(C)Sc1cc(C)c(C#N)c2nc3ccccc3n12 (stereo not given)	none
CC(C)CN(C(=O)COC(=O)CCC(=O)c1ccc(F)cc1)c1c(N)n(Cc2ccccc2)c(=O)[nH]c1=O	ADAM17 inh 13 | ADAM10 counter inactive | ADAM17 confirm inactive
O=C1NC[C@H](Cc2ccccc2)N(C[C@H]2CCCN2C[C@H](Cc2ccccc2)N2C[C@H](Cc3ccccc3)N(CC3CCCCC3)C(=O)C2=O)C1=O	ADAM17 inh 9.0 | ADAM10 counter 20 | ADAM17 confirm 9.3
O=C(OCc1cn(Cc2ccc(F)cc2)nn1)N1CCOCC1	none
COC(=O)[C@]1(CNC(=O)C(C)(C)C)CC(=O)N(C)[C@@H]1c1ccccc1	none
CCOC(=O)C1=CCC(c2ccccc2)N(S(C)(=O)=O)C1 (stereo not given)	none
O=C(NC(=S)NNC(=O)c1cc2ccccc2cc1O)c1ccco1	ADAM17 inh 9.3 | ADAM10 counter inactive | ADAM17 confirm inactive
C/C(=N\NC(=O)CSc1nnc(-c2ccccc2)n1-c1ccc(C)cc1)c1ccc(-c2ccccc2)cc1	none
NC1=NC2(CCC(c3ccccc3)CC2)n2c(nc3ccccc32)N1 (stereo not given)	ADAM17 inh 9.0 | ADAM10 counter inactive | ADAM17 confirm inactive
Cc1cc(C)c(S(=O)(=O)Nc2ccc3c4c(cccc24)CC3)c(C)c1	ADAM17 inh 9.3 | ADAM10 counter inactive | ADAM17 confirm 12
CC(C)(C)C(=O)/C=c1\[nH]c(=O)/c(=C\c2ccc(F)cc2)s1	ADAM17 inh 10 | ADAM10 counter inactive | ADAM17 confirm inactive
Cc1c[nH]c2cccc(-c3cc4ccccc4o3)c12	none
O=c1cc(COn2nnc3ccc(C(F)(F)F)cc32)nc2sccn12	ADAM17 inh 11 | ADAM10 counter inactive | ADAM17 confirm 8.9
CC(=O)c1cccc(NC(=O)C2CCCC2)c1	ADAM17 inh 9.5 | ADAM10 counter inactive | ADAM17 confirm inactive
c1ccc(-c2cccc(CNc3nc(-c4ccccn4)nnc3-c3ccccc3)c2)cc1	ADAM17 inh 9.0 (no result: KLK7 zymogen act) | ADAM10 counter inactive | ADAM17 confirm inactive
O=C1CCC2(CCC(c3ccccc3)CC2)N1CCO (stereo not given)	none
COc1ccc(-c2nn(-c3ccccc3)cc2/C=N/NC(=O)c2cccc(S(=O)(=O)Nc3ccccc3Cl)c2)cc1	ADAM17 inh 9.2 | ADAM10 counter inactive | ADAM17 confirm inactive
O=C(NC1CCCCN(Cc2cccc(Cl)c2)C1=O)c1cccc([N+](=O)[O-])c1 (stereo not given)	none
O=C(NC1CCCCN(Cc2cccc(F)c2)C1=O)c1cccc(C(F)(F)F)c1 (stereo not given)	none
CC1=NN(c2ccccc2)C(=O)C1=Cc1ccccc1	none
COc1ccc2c(c1)CCCN2C(=O)C1CCCN(S(=O)(=O)c2ccc(C(C)(C)C)cc2)C1 (stereo not given)	none
Cc1ccc(F)cc1C(=O)N(Cc1ccccn1)CC1CCCO1 (stereo not given)	none
NC(=O)CC(NC(=O)c1ccccc1)c1ccc(N2CCCCCCC2)c([N+](=O)[O-])c1 (stereo not given)	none
CCOC(=O)[C@]12CCCC=C1N(Cc1ccc(OC)cc1)C(=O)[C@@H]2CC(=O)NCc1cccc2ccccc12	none
COc1ccccc1-c1cccc2c3c([nH]c12)[C@@H]1C[C@H]2[C@@H](CN1CC3)[C@H](C)ON2C	none
COc1ccc(Cn2cc(F)c(=O)n(CCC(C)C)c2=O)cc1[N+](=O)[O-]	ADAM17 inh 9.8 | ADAM10 counter inactive | ADAM17 confirm inactive
